Screening results from PubChem.
The list is not random: actives were taken first. Their share in the collection is about 18%.
DT40 TDP1 CPT – growth inhibition of DT40 Tdp1-/-;hTDP1 cells with camptothecin (screen for TDP1 inhibitors); Potency, µM (doses to about 46.2 µM), inactives show at the top dose activity change, negative = growth inhibition, hits mostly inhibitors; 420,000 compounds, 12% hits; AID 686979; chicken DT40 Tdp1-/-;hTDP1 cells + 20 nM CPT, ATP luminescence, 48 h; note: potency is the fitted concentration of half-maximal effect; nearly all actives have a fitted effect of over 55% in size
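Cell growth measured by CellTiter-Glo luminescence after a minimum 48 h, 37 C compound exposure with 20 nM CPT in Tdp1-knockout DT40 cells stably expressing hTDP1, seeded 400/well; qHTS titration format.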
Gal4-VP16 FLuc – counter-screen for ROR gamma inhibitors: Gal4-VP16 reporter; 310,000 compounds, 3.5% hits; Potency, µM (series often up to 53.6 µM), for the others: at the top dose activity, negative = inhibition, usual class: inhibitors; Drosophila S2 Gal4-VP16 UAS-luciferase, luminescence, 20 h;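 note: Gal4-VP16 expression switched on by copper sulfate through the metallothionein promoter; potency is the fitted concentration of half-maximal effect; nearly all actives have a fitted effect of over 50% in size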
RORg inh – ROR gamma (mouse) transcription inhibition; P51450; Drosophila S2 Gal4-RORgamma UAS-luciferase reporter, 20 h; Potency, µM (series often up to 53.6 µM), for the others: at the highest dose activity change, negative = inhibition, most hits filed as inhibitors; 310,000 compounds, 5.4% hits; AID 2551; note: potency is the fitted concentration of half-maximal effect; nearly all actives have a fitted effect of over 60% in size
Target sequence (P51450 whole entry, looked up, the tested form may be a part): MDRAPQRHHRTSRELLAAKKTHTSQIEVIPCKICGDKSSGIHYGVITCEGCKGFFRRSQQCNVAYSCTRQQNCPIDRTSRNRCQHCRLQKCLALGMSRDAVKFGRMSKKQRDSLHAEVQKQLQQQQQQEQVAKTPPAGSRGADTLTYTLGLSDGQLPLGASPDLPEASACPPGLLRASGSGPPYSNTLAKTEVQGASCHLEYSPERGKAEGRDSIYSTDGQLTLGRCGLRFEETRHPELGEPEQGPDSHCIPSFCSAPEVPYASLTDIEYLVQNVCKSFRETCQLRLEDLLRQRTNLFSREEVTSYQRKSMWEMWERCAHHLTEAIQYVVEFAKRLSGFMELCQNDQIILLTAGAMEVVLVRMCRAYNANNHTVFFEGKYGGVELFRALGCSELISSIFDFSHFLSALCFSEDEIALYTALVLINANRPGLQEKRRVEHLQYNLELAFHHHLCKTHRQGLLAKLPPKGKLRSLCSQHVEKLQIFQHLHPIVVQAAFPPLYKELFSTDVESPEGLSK
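Stable Schneider cell line, Gal4 DNA-binding domain fused to ROR gamma, UAS-luciferase. Cmpd 1 hr RT → CuSO4 700 uM final → 20 hr RT → luciferase reagent 10 min → luminescence.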
DT40 TDP1 no CPT – qHTS for Inhibitors of human tyrosyl-DNA phosphodiesterase 1 (TDP1): qHTS in cells in absence of CPT | Potency, µM (highest dose often 46.2 µM), for the others: top-dose activity change, negative = growth inhibition, most hits filed as inhibitors | 420,000 compounds, 15% hits | DT40 Tdp1-/- hTDP1 cells, no CPT, ATP luminescence, 48 h | AID 686978, 2013; note: potency is the fitted concentration of half-maximal effect; nearly all actives have a fitted effect of over 55% in size
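Chicken DT40 Tdp1-/- cells stably complemented with human TDP1 were seeded at 400 cells/well with DMSO in place of 20 nM camptothecin. After compound pinning, cells grew at least 48 hr at 37 °C; viability read by CellTiter-Glo luminescence.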
LDHA inh – blocks human lactate dehydrogenase A. P00338. purified LDHA, NADH/diaphorase-resazurin fluorescence; hits give low values. activity change, % (values are at about 110 or 230 µM). 480,000 compounds, 0.15% hits. AID 1347041; in the data active = activity change below about -30%; inconclusive = mostly about -25% to -30%;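 note: plate controls were DMSO wells for no effect and wells without enzyme for full effect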
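Remaining NADH was detected by diaphorase (0.133 mg/mL) converting 37 µM resazurin to fluorescent resorufin, read at 0 and 20 minutes. The preceding 5-minute room-temperature reaction used 2 nM LDHA, 0.2 mM sodium pyruvate and 0.06 mM NADH at pH 7.4.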
IL-1B inflam inh – inhibitors of inflammasome signaling (IL-1 beta secretion) | 360,000 compounds, 4.7% hits | activity change, % at 57.5 µM | THP-1 LPS/ATP IL-1B secretion, AlphaLISA, 16 h; hits give low values; in the data active = activity change below about -50%; inconclusive = mostly about -30% to -49%
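THP-1 cells pretreated 1 hr with compounds (up to 57.5 uM final), then stimulated with LPS (250 ng/mL final) plus ATP (1.25 mM final); secreted IL-1B measured by AlphaLISA after 16 hr, decreased signal indicating inhibition.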
* marks the source's active call; other numbers are inactive results; ? = inconclusive; . = no result shown; ! = not active in a repeat. Unless noted, calls come from the whole dose curve; as a rule, active = well fitted curve in the direction sought with a large enough effect; inconclusive = small, poorly fitted or top-dose-only effect, or another doubt; inactive = no such curve, though single readings can be large; an effect the other way counts as inactive or inconclusive. Unless noted, % is set by controls: 0 for no effect and ±100 for the full control effect.

SMILES | DT40 TDP1 CPT | Gal4-VP16 FLuc | RORg inh | DT40 TDP1 no CPT | LDHA inh | IL-1B inflam inh
O=C(Nc1ccc(Br)cn1)c1coc(=O)c(Br)c1 | 1.5µM* | -4% | 25% | 3.7µM* | -4 | ?
NS(=O)(=O)c1ccc(NC(=O)c2ccc3c(c2)CCN3S(=O)(=O)c2ccccc2)cc1 | 23µM* | -16% | ? | 10µM* | -8 | -4
O=C(NCCOc1nc(N2CCOCC2)nc(N2CCOCC2)n1)Nc1ccc(Cl)cc1 | -25% | 0% | 8% | -25% | 2 | -1
CC1(C)CC2CC(C)(CN2S(=O)(=O)c2ccc(N)cc2)C1 (stereo not given) | ? | -9% | -1% | ? | -7 | -15
O=C1OCC(c2ccc(Cl)s2)=C1c1ccccc1[N+](=O)[O-] | 0% | -8% | 3% | ? | 1 | -65*
CCOc1cc(/C=C/C(=O)c2ccc(Cl)cc2)ccc1O | . | . | . | . | 4 | .
CCCCC(=O)NC(NC(=S)N1CCCCCC1)C(Cl)(Cl)Cl (stereo not given) | 13µM* | -5% | ? | 13µM* | -8 | -5
COc1cc(/C=C(/C#N)C(=O)Nc2cc(C(F)(F)F)ccc2Cl)ccc1OCC(=O)Nc1cccc(C(F)(F)F)c1 | 18µM* | . | . | 23µM* | -7 | 4
CC(c1cccs1)N(Cc1ccco1)C(=O)Nc1ccc(Cl)c(Cl)c1 (stereo not given) | ? | -6% | 42% | ? | -6 | ?
Cn1c(Cc2ccccc2)[n+](C)c2ccccc21 | ? | -5% | -25% | 15µM* | -4 | 37
Cc1c(C(=O)NCc2cccc([N+](=O)[O-])c2)sc(=O)n1Cc1cccc(F)c1 | ? | . | . | -35% | -3 | ?
O=C(c1ccccc1)c1cc[n+]([O-])cc1 | -1% | 0% | 37% | -5% | -6 | 11
CCCN(CCC)C(=O)Cc1coc2ccc3ccccc3c12 | ? | 0% | -22% | 18µM* | 2 | -2
COc1ccc(C(=O)Cn2c(NCCCO)nc3ccccc32)cc1 | ? | . | . | ? | -3 | ?
CCCCCCCCCCCC[n+]1ccc(/C=C/c2c[nH]c3ccccc23)c2ccccc21 | 2.5µM* | . | . | 2.2µM* | . | .
Cc1ccc(S(=O)(=O)NC2CC(C)(C)NC(C)(C)C2)cc1 | 7% | -6% | 16% | -7% | -6 | 14
COc1cc2oc3ccccc3c2cc1N(CC(=O)N1CCCCC1)S(=O)(=O)c1ccc(C)cc1 | ? | 1% | 0% | 23µM* | -5 | 8
Cc1cc(C)nc(NS(=O)(=O)c2ccc(NC(=S)NC(=O)C(C)(C)C)cc2)n1 | -17% | 17% | -29% | -28% | -4 | 12
CN(C)CCN(Cc1ccco1)C(=O)c1oc2ccccc2c1NC(=O)COc1ccccc1 | ? | -8% | 0% | -1% | 0 | -50*
COC(=O)C1=CC(C(=O)c2cccs2)=NN(c2ccc(OC)cc2)C1C(=O)OC (stereo not given) | ? | -8% | 27% | ? | -3 | -69*
CC(=O)c1c(COC(=O)c2ccncc2)nc2ccccc2[n+]1[O-] | 30% | ? | 11µM* | -27% | 8 | 0
Fc1ccc(-c2nnn(Cc3cc4c(cc3Br)OCO4)n2)cc1 | . | . | . | . | 5 | .
O=C(O)c1nn(CCOc2ccccc2)c(=O)c2ccccc12 | . | . | . | . | 2 | .
CC(C)c1ccccc1NC(=O)c1cccs1 | . | . | . | . | 4 | .
O=C(COc1ccccc1)Nc1nnc(-c2ccco2)o1 | 4% | ? | 16µM* | -3% | 0 | -6
Cc1cc(C)c2c(C)nn(-c3ccccc3)c2n1 | 4% | -12% | ? | -22% | -8 | 41
Cc1ccc(-c2nnc(CN3CCC(c4ccn[nH]4)CC3)o2)cc1 | . | . | . | . | 1 | .
Clc1cccc(CSc2nnc(C3CCCN3)o2)c1 (stereo not given) | . | . | . | . | -9 | .
COc1ccc(Cl)cc1NC(=O)c1c(NCc2sccc2C)sc2c1CCCC2 | ? | . | . | 21µM* | 3 | .
